High-throughput results (PubChem)
In the library only some 1.2% were active in any assay of this set; here they are far more common.
RGS4-Gao reg – modulates binding of RGS4 to human Galphao. 220,000 compounds, 0.33% hits. binding response (% of control), % at 10 µM. Multiplexed bead flow cytometry; actives lie on both sides. P09471. AID 1415; in the data active = binding response below about 49% or above about 150%; inactive = in between;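 also: fluorescent Galphao activated with aluminum fluoride binding bead-coupled RGS4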
Target sequence (P09471 whole entry, looked up): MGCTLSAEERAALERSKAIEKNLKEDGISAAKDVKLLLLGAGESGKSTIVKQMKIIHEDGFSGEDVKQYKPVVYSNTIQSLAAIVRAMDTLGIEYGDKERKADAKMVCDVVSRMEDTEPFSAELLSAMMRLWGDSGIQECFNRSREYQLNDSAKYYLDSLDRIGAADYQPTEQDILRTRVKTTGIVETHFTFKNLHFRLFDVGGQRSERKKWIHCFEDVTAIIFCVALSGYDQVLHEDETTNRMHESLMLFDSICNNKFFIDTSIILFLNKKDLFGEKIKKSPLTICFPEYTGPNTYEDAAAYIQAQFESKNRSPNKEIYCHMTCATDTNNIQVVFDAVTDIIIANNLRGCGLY
Avidin bead fluor – compound fluoresces at 488/530 nm on avidin beads | 220,000 compounds, 0.38% hits | compound fluorescence 488/530 nm, flow cytometry; active compounds read high | fluorescence (KMESF) at 10 µM | AID 1775; in the data active = fluorescence above about 47
RGS16-Gao – modulates binding between human RGS16 and Galphao; O15492+P09471; bead-based flow cytometry RGS16-Galphao binding, fluorescence; actives lie on both sides; binding response (% of control), % at 10 µM; 220,000 compounds, 0.38% hits; AID 1441; call rule not given here;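 also: Galphao activated by GDP with aluminum fluoride before binding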
Target sequence (O15492 whole entry, looked up): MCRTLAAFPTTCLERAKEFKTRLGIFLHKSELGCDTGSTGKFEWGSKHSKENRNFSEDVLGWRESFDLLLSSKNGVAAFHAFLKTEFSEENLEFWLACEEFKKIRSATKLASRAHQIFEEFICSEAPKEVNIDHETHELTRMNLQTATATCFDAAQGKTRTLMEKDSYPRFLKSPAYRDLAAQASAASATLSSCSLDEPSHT
Target sequence (P09471 whole entry, looked up): as the sequence (P09471 whole entry, looked up) above
RGS8-Gao reg – modulates binding of RGS8 to human Galphao; P09471; multiplexed bead flow cytometry; actives lie on both sides; response (percent of control binding), % at 10 µM; 220,000 compounds, 0.34% hits; in the data active = response below about 60% or above about 140%; inactive = in between;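 also: Galphao activated as the GDP aluminium fluoride complex binding bead-coupled RGS8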
RGS7-Gao reg – regulators of human RGS7-Galphao interaction. P09471. Multiplexed bead flow cytometry, RGS7-Galphao binding; actives lie on both sides. binding response (% of control), % at 10 µM. 220,000 compounds, 0.35% hits; in the data active = binding response below about 49% or above about 150%; inconclusive = no clear call, values can overlap the other calls; inactive = in between;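 also: fluorescent Galphao held in activated GDP-AlF4 state binding bead-coupled RGS7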
GSH bead fluor – compound fluoresces at 488/530 nm on GSH beads; GSH beads flow cytometry, compound fluorescence 488/530 nm; active compounds read high; fluorescence (KMESF) at 10 µM; 190,000 compounds, 0.25% hits; AID 1776; in the data active = fluorescence above about 89;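 also: glutathione beads carrying GST-tagged Bcl family fusion proteins plus one bare bead set; values are compound well signal with DMSO vehicle wells as background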
Numbers without * were called inactive; ? = inconclusive; nt = not tested or not shown; [ ] = remark or other dose.

SMILES | RGS4-Gao reg | Avidin bead fluor | RGS16-Gao | RGS8-Gao reg | RGS7-Gao reg | GSH bead fluor
CCOc1ccc2nc3c(cc2c1)CN(CCOC)C(=NC)S3 | 99 | 5 | 108 | 100 | 105 | 114*
COCCOC(=O)c1c(C)oc2ccc(OCC=C(C)C)cc12 | 105 | 48* | 100 | 101 | 110 | 24
COc1ccc(NC(=O)N2CCOCC2)cc1OC | 100 | 6 | 89 | 101 | 101 | 261*
COC(=O)C(C)N1C(=O)S/C(=C/c2cc(C)n(-c3ccccn3)c2C)C1=O (stereo unspecified) | 104 | 8 | 98 | 104 | 101 | 267*
Cc1cccc(S(=O)(=O)NCCC(=O)OC(C)C(=O)NC(=O)NC2CCCCC2)c1 (stereo unspecified) | 99 | 8 | 101 | 99 | 99 | 258*
Cc1sc(C(=O)Nc2ccc3ccccc3c2)cc1CC(=O)O | 100 | 10 | 102 | 102 | 105 | 15
CCOC(=O)c1[nH]c(C=O)c(C(=O)OCC)c1C | 99 | 10 | 101 | 99 | 97 | 11
O=C(Cn1cnc2ccccc21)OCC(=O)N1CCc2ccccc2C1 | 142 | 52* | 122 | 119 | 141 | 11
C=CCn1c(=N)c(C#N)cc2c(=O)n3ccccc3nc21 | 104 | 7 | 103 | 103 | 99 | 104*
O=C(NCC1CCCO1)c1cccnc1Nc1ccccc1F (stereo unspecified) | 107 | 52* | 100 | 105 | 112 | 15
Cc1cc2cc(C)c3nnc(SCC(=O)N4CCCc5ccccc54)n3c2cc1C | 86 | 12 | 87 | 85 | 87 | 31
CCn1c(SCC(=O)N2CCN(c3ccccc3)CC2)nnc1-c1ccncc1 | 98 | 4 | 95 | 99 | 101 | 148*
CC(C)=NNC1=NC(C)(C)Cc2ccccc21 | 93 | 5 | 102 | 103 | ? | nt
S=C(Nc1cccc2ccccc12)NN1CCOCC1 | 117 | 47* | 116 | 104 | 116 | 24
Cc1ccc(OCC(=O)N2CCCc3ccccc32)cc1 | 108 | 7 | 111 | 105 | 110 | 140*
O=C(CCCN1C(=O)c2ccccc2C1=O)NC1=NCCS1 | 100 | 8 | 96 | 104 | 98 | 259*
O=C(CSCc1ccccc1)Nc1cccc(C(=O)Nc2ccc(C(=O)O)cc2)c1 | 102 | 53* | 102 | 99 | 117 | 19
Cc1cc(=O)[nH]c(SCC(=O)Nc2cccc3ccccc23)c1C#N | 224*[activator] | 132* | 219*[activator] | 115 | 184*[activator] | 29
CCN(CC)c1ccc(/C=C2\C(=O)c3ccc(C(=O)O)cc3C2=O)cc1 | 97 | 13 | 98 | 98 | 95 | 306*
C/C(=N\NC(=S)NCc1ccccc1)c1ccc2ccccc2c1OC(F)F | 101 | 19 | 103 | 100 | 97 | 10
CCNC(=S)NNC(=O)c1cc(-c2ccc(OC)cc2)nc2ccccc12 | 104 | 5 | 105 | 103 | 104 | 15
CS(=O)(=O)N(Cc1ccccc1)c1ccc(C(=O)NCCSCc2ccco2)cc1 | 92 | 6 | 103 | 100 | 96 | 88*
Cc1cc(C)n(-c2cc(N3CCN(C(=O)c4cccc(Br)c4)CC3)ccc2[N+](=O)[O-])n1 | 100 | 11 | 104 | 102 | 102 | 25
Cc1ccnc2nc(C(=O)N3CCN(c4ccc(F)cc4)CC3)nn12 | 97 | 5 | 58 | 95 | 97 | 249*
Cc1ccc(C(=O)CSc2ccccn2)cc1 | 104 | 65* | 121 | 106 | 147 | 16
SMILES | RGS4-Gao reg | Avidin bead fluor | RGS16-Gao | RGS8-Gao reg | RGS7-Gao reg | GSH bead fluor
CC1CCN(S(=O)(=O)c2cccc(C(=O)NCc3ccco3)c2)CC1 | 96 | 3 | 99 | 100 | 99 | 159*
Cc1cccc(CN(C)CCc2ccccn2)c1 | 99 | 33 | 100 | 102 | 105 | 15
OC(CNCc1ccco1)COc1ccccc1 (stereo unspecified) | 97 | 6 | 95 | 99 | 99 | 45
O=C(CCc1n[nH]c(=O)[nH]c1=O)N/N=C/c1ccco1 | 107 | 20 | 112 | 105 | 103 | 14
CC(Oc1ccccc1)C(=O)OCC(=O)NC(=O)NCc1ccco1 (stereo unspecified) | 106 | 6 | 122 | 105 | 102 | 267*
CCc1c(C)sc(NC(=S)N2CCN(S(C)(=O)=O)CC2)c1C(=O)OC | 99 | 5 | 100 | 101 | ? | nt
N#CC(C(=O)Nc1cccc(Cl)c1)=C1Nc2ccccc2N1 | 109 | 34 | 104 | 101 | 102 | 17
O=C(c1ccc(CN2CCOCC2)cc1)N1CCC(Cc2ccccc2)CC1 | 114 | 91* | 107 | 102 | 135 | 23
Cc1ccccc1NC(=S)N1CCC(NC(=O)c2ccco2)CC1 | 95 | 15 | 100 | 98 | 94 | 14
C=C(C)CSc1nc2c(c(=O)[nH]c(=O)n2C)n1CCC(C)C | 101 | 6 | 99 | 101 | 100 | 11
COc1ccccc1NS(=O)(=O)c1ccc(OC)c(OC)c1 | 106 | 113* | 98 | 104 | 126 | 22
CCNc1nc(NCC)n2c(SC(C(=O)Nc3cc(Cl)cc(Cl)c3)c3ccccc3)nnc2n1 (stereo unspecified) | 99 | 16 | 104 | 102 | 104 | 9
O=C1NC(=Nc2ccccc2)CS1 | 98 | 7 | 98 | 98 | ? | nt
CC(=O)OCC(=O)NCc1ccc2c(c1)OCO2 | 105 | 8 | 110 | 103 | 106 | 46
CCNc1nc(NCC)nc(OCCOC(C)=O)n1 | 93 | 5 | 67 | 88 | 97 | 132*
O=C(Nc1ccc(Cl)cc1)C1=Cc2cc(Cl)ccc2OC1 | 101 | 48* | 102 | 97 | 104 | 13
N#Cc1c(-c2ccc(F)cc2)ccnc1N1CCOCC1 | 105 | 12 | 106 | 103 | 103 | 14
COc1ccccc1/C=C/C(=O)OCC(=O)Nc1ccc(Cl)cn1 | 99 | 6 | 100 | 98 | ? | nt
COc1cccc(NC(=S)NC2CC3CCCC(C2)N3CC(C)C)c1 (stereo unspecified) | 101 | 7 | 107 | 96 | 101 | 13
S=C(NCCc1ccccc1)Nc1ccc(Br)cn1 | 105 | 9 | 101 | 103 | 107 | 13
Cc1nc(-c2ccc(S(=O)(=O)NCc3cccnc3)s2)cs1 | 101 | 8 | 103 | 101 | ? | nt
FC(F)(F)c1ccc(-n2ccnc2)nc1 | 82 | 5 | 28 | 78 | 86 | 265*
Clc1cccc(-c2cc3nc4c(c(N5CCOCC5)n3n2)CCCC4)c1 | 100 | 35 | 102 | 101 | 100 | 19
